Screens deposited in PubChem by Buhrlage Lab, Dana-Farber Cancer Institute and Novartis Institutes for BioMedical Research (Cambridge, Mass).
Compounds with a hit are over-represented: about 13% of the library has one in this group of screens.
USP28 block – inhibitors of human USP28 deubiquitinase. Ubiquitin carboxyl-terminal hydrolase 28 (Homo sapiens), Q96RU2. purified USP28, Ub-rhodamine cleavage fluorescence, 30 min. inhibition, % at 25 µM. 47,000 compounds, 3% hits. AID 1645857, 2021
Target sequence (Q96RU2 whole entry, looked up): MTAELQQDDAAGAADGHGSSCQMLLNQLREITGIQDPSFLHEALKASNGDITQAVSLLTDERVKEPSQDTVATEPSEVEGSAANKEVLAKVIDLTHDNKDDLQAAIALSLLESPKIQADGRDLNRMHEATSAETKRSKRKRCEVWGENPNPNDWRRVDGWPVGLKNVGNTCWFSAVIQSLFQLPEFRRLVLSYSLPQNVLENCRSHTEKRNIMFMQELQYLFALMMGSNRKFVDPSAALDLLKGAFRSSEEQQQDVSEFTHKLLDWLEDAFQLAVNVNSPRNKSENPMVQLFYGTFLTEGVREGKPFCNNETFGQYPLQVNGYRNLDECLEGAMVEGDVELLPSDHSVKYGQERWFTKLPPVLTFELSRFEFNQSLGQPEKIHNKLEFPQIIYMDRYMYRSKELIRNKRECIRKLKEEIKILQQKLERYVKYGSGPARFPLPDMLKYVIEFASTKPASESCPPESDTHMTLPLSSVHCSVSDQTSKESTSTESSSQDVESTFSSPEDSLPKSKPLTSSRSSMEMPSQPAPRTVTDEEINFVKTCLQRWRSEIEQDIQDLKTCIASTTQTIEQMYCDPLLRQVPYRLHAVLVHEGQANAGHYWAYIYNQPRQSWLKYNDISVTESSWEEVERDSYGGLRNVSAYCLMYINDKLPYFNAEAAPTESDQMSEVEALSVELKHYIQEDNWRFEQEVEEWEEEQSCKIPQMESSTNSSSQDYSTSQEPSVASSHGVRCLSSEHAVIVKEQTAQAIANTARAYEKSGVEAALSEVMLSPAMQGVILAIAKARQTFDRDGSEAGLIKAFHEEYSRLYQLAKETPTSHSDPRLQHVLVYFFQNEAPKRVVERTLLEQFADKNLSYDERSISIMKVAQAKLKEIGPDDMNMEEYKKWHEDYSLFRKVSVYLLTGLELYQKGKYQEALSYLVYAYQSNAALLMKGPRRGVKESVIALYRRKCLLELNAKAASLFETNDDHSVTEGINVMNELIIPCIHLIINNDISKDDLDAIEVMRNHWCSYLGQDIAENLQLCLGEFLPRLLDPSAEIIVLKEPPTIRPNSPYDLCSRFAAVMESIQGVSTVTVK
USP8 inh – inhibitors of human USP8 deubiquitinase; purified USP8, Ub-rhodamine cleavage fluorescence, 30 min; 47,000 compounds, 4.2% hits; AID 1645853, 2021; inhibition, % at 20 µM; Ubiquitin carboxyl-terminal hydrolase 8 (Homo sapiens), P40818
USP17 inh – inhibitors of human USP17 deubiquitinase; purified USP17, Ub-rhodamine cleavage fluorescence, 3 h; 47,000 compounds, 6.5% hits; Ubiquitin carboxyl-terminal hydrolase 17-like protein 5 (Homo sapiens), A8MUK1; inhibition, % at 50 µM
OTUD3 inh – inhibitors of human OTUD3 deubiquitinase. OTU domain-containing protein 3 (Homo sapiens), Q5T2D3. purified OTUD3, Ub-rhodamine fluorescence, 2 h. inhibition, % at 25 µM. 47,000 compounds, 0.7% hits. AID 1645858, 2021
USP10 inh – inhibitors of human USP10 deubiquitinase | purified USP10, Ub-rhodamine fluorescence, 60 min | Ubiquitin carboxyl-terminal hydrolase 10 (Homo sapiens), Q14694 | inhibition, % at 20 µM | AID 1645856, 2021 | 47,000 compounds, 1.1% hits
USP30 inh – inhibitors of human USP30 deubiquitinase | Ubiquitin carboxyl-terminal hydrolase 30 (Homo sapiens), Q70CQ3 | purified USP30, Ub-rhodamine cleavage fluorescence | inhibition, % at 25 µM | 47,000 compounds, 5.3% hits | AID 1645860, 2021
Of the large screens only hits and unclear results are named; the others gave an inactive call. Cut-off read from the data, not from the text of the source: active = inhibition above about 30%; inactive = the rest.

Cc1cc(C)n(-c2nc3ccccc3nc2N2CCN(c3ccc([N+](=O)[O-])cc3)CC2)n1	none
Cc1ccc(N)cc1S(=O)(=O)Nc1cccc(C(F)(F)F)c1	none
COc1ccccc1CCNC(=O)c1ccc2nc(NS(C)(=O)=O)sc2c1	none
COc1cccc(N2CCN(C(=O)C3CCN(c4nc(NC(C)=O)ns4)CC3)CC2)c1	USP17 inh 69
CSc1cccc(NC(=O)Cn2cnc3c(-c4ccc(F)cc4)nsc3c2=O)c1	none
Cc1ccc(-c2nc(SCC(=O)c3c(N)n(C4CC4)c(=O)[nH]c3=O)n[nH]2)cc1	none
O=C(Nc1ccc(Cl)cc1)Nc1cccn2ncnc12	USP28 block 39, USP30 inh 52
CCN(CC)C(=O)CSc1nnc2c3c(c(C#N)c(Nc4ccccc4)n12)CC(C)(C)OC3	none (no result: USP17 inh)
O=C(Cn1cc(S(=O)(=O)Cc2ccccc2)c2ccccc21)NC1CCCCC1	USP8 inh 30.2
CC(C)C(NC(=O)COc1ccccc1)C(=O)N1CCc2[nH]c3ccccc3c2C1 (centres undefined)	USP8 inh 63.0
CCCCCCNc1ncnc2c1sc1nc(N3CCCC3)c3c(c12)CC(C)(C)OC3	none
O=C(NCCN1CCCCC1)c1cnn(-c2ccc(Cl)cc2)c1C1CCNCC1	none
COc1ccc(C(C(=O)NC2CCCC2)N(Cc2ccccc2Cl)C(=O)c2ccco2)cc1 (centres undefined)	USP30 inh 35
Cc1cc(-c2cc3nc(C)c(C)c(NCC4CCCO4)n3n2)c(C)o1 (centres undefined)	none
Cc1cc(=O)n(CC(=O)Nc2ccccc2)c(Nc2ccc(C)c(C)c2)n1	none
CC1(C)Cc2c(c(N3CCCC3)nc3sc4c(SCCc5ccccc5)ncnc4c23)CO1	none
c1ccc2c(c1)CCc1ccccc1C2N1CCNCC1	none
Cc1ccc(Cl)cc1NC(=O)CSc1ncnc2c1oc1ccccc12	USP17 inh 31.0
CCc1ccc(S(=O)(=O)c2cnc3ccc(C)cc3c2Nc2ccccc2)cc1	none
Cc1ccc2c(c1)c(=O)c(C(=O)c1ccccc1)cn2CC(=O)Nc1ccccc1	USP8 inh 89, USP17 inh 59
Cc1ccc(CNC(=O)CCCn2c(=O)c3sccc3n(CC(=O)Nc3cc(Cl)ccc3C)c2=O)cc1	USP28 block 55, USP17 inh 74, OTUD3 inh 40
C[C@@H]1/C=C/CC/C=C/C(=O)[C@H](C)[C@@H]2CC[C@@H](C)[C@@](O)(O2)C(=O)C(=O)N2CCCC[C@H]2C(=O)O[C@H]([C@H](C)C[C@@H]2CC[C@@H](O)[C@H](O)C2)CC1	USP28 block 97, USP17 inh 82, OTUD3 inh 43, USP30 inh 93
CC(C)c1cc(C(=O)N2C[C@@H](c3cccc(F)c3)[C@@H]3NC(=O)CCCC[C@H]32)n[nH]1	none
Cc1cccc(C(=O)Nc2ccc(NC(=O)COc3ccccc3Cl)cc2)c1	USP8 inh 67
COCCNC(=O)Cn1nnc(-c2ccc(-c3ccc(OC)cc3)cc2)n1	USP30 inh 35
O=C(Cn1ccc2ccn(Cc3ccccc3)c2c1=O)Nc1ccccc1Cl	USP8 inh 77.2, USP17 inh 33.5
CC(=O)Nc1ccc(-n2cnc(C(=O)N3CCCC(C)C3)c2)nc1 (centres undefined)	USP30 inh 41.2
COc1ccc(Cl)cc1NC(=O)CC1C(=O)Nc2nc(C)nn21 (centres undefined)	none
CC(Oc1ccc(F)cc1)C(=O)Nc1cccc2cccnc12 (centres undefined)	none
Cc1ccc(-c2nn(-c3ccccc3)cc2/C=C(/C#N)c2ccccc2F)cc1	none
Cc1sc2ncnc(NS(=O)(=O)c3ccc(Cl)cc3)c2c1C	none
Cc1cccc(CN2CCC3(C/C=C/CNC(=O)c4ccccc4OCCNC3=O)CC2)n1	none
COc1ccc(-c2noc(CC(=O)Nc3cccc(OC)c3)n2)cc1	none
COc1cccc(-c2ccc3nc(C4CCN(S(C)(=O)=O)CC4)nn3c2)c1	none
CCN(CC)c1ccc(NC(=O)c2cnn3c(C(F)F)cc(-c4ccc(OC)cc4)nc23)cc1	none
CCC(=O)Nc1ccc2c(c1)nc(CCN1CCCC1)n2C	none
Cc1ccc(NC(=O)Cc2nnc(SCC(=O)c3ccccc3)n2C)cc1C	none
Cc1noc2nc(C)n(CC(=O)NCCC3=CCCCC3)c(=O)c12	none
O=C(O)c1nn(Cc2cc(F)cc3c2OC(c2ccccc2)OC3)c(=O)c2ccccc12 (centres undefined)	none
O=C(Nc1ccc(Br)cc1F)c1cc(S(=O)(=O)NCCc2ccccc2)ccc1F	USP30 inh 36.0
Cn1c(CCN2CCCCC2)nc2cc(NC(=O)c3ccc(Cl)cc3)ccc21	USP17 inh 32.8
O=C(Cn1ncc2c(=O)oc3ccccc3c21)NCc1ccc2c(c1)OCO2	USP8 inh 42.3
Cc1ccc(Sc2ncccc2C(=O)Nc2ccnn2Cc2cccnc2)cc1C	none
Cc1cc(N2CCN(c3ncccn3)CC2)nc2ccc(NC(=O)c3ccco3)cc12	USP28 block 68, USP17 inh 67, USP30 inh 58
O=C(NCc1ccccn1)c1nc(-c2cn(-c3ccc(Cl)cc3)nn2)no1	USP8 inh 50
N#Cc1cccc(NC(=O)C(Cc2c[nH]c3ccccc23)NC(=O)c2cccs2)c1 (centres undefined)	USP30 inh 33
Nc1ncnc2sc3c(c12)CCN(Cc1ccccc1)C3	none
c1ccc2c(-c3nnc(C4CC4)o3)nnc(NC3CCCCC3)c2c1	none
Cc1ccc(-c2cc(C(F)F)n3ncc(C(=O)N(C)Cc4cnn(C)c4)c3n2)cc1	none
CCC(=O)N1CCCc2ccc(NC(=O)c3cccc(OC)c3)cc21	USP28 block 37
COc1ccc(CC(=O)Nc2cc(=O)[nH]c3nc(-c4ccco4)nn23)cc1	USP17 inh 34
CNc1ncc(CN2CCC3(C/C=C/Cc4ccccc4OCC(=O)NC3)CC2)cn1	none
Cc1nc(SCC(=O)Nc2ccc(C)c(C)c2)c2oc3ccccc3c2n1	USP17 inh 36.0
O=C(CCn1c(=O)c2sccc2n(Cc2ccc([N+](=O)[O-])cc2)c1=O)NCc1ccccc1	USP8 inh 61, USP17 inh 52, OTUD3 inh 44, USP10 inh 39, USP30 inh 50
CCOc1ccc(-n2c(C)c3c(C)nn4cc(-c5ccccc5)cc4c3c2C)cc1	USP17 inh 31, USP30 inh 32
O=C(Nc1ccc(S(=O)(=O)N2CCCC2)cc1)c1ccc(N2CCCC2=O)cc1	none
CCC1CCCCN1S(=O)(=O)c1ccc(C(=O)Nc2ccc(S(N)(=O)=O)cc2)cc1 (centres undefined)	USP28 block 35.0, USP17 inh 60.0, USP30 inh 75.8
COc1ccc(CCn2c(-c3ccccc3)nc3c(c(=O)c4ccccc4n3C)c2=O)cc1	none
COc1ccc(/C=C/C(=O)Nc2ccc3c(c2)OCCO3)cc1	none (no result: USP28 block, USP30 inh)
O=C(C1CCC1)N1CCC(c2nc3c(nnn3Cc3c(Cl)cccc3Cl)c(=O)[nH]2)CC1	USP30 inh 36
Cc1nn(-c2ccccc2)cc1-c1noc(C(=O)NCCCc2ccccc2)n1	USP30 inh 32
CCn1nccc1C(=O)N1CCc2[nH]nc(-c3ccc(C)cc3)c2C1	none (no result: USP28 block, USP30 inh)
